The results in this text go back to PubChem BioAssay.

The subject of test [1] is Plasmodium falciparum Sir2 (PF13_0152, Sir2A). As to the kind of experiment: Plasmodium falciparum Sir2A binding compounds – biochemical, small-molecule microarray, 635 nm fluorescence, primary screen (AID 1098).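 Also: score merges spot fluorescence intensity with its signal-to-noise ratio.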 The conditions noted are these: fluorescence 635 nm, higher = more signal.
Test [2] in a line: probe aDKK1 binding to arrayed compounds – biochemical, biotinylated probe, 635/667 nm fluorescence, primary screen (AID 1099).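 Also: score merges 667nm spot fluorescence with signal to noise across triplicate slides.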 The conditions noted are these: small-molecule microarray, higher = more signal.
Test [3] in a line: probe aCHRDL2 binding to arrayed compounds – biochemical, biotinylated probe, 635/667 nm fluorescence, primary screen (AID 1100). The following applies: small-molecule microarray, higher = more signal.
The nature of test [4]: change in splice reporter luminescence, either direction, cell-based, HEK293, spliceosome inhibition project, primary screen (AID 1101).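 Also: HEK293 cells carrying a splicing-competent luciferase reporter gene; test concentration not given here.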 The following applies: HEK293 splicing luciferase reporter, 24 h, higher = more signal, called active from +8 up or from −8 down. (In general: A reporter such as luciferase makes a cellular process visible.)
Test [5] addresses Fibroblast growth factor 10 (Homo sapiens) (UniProt O15520). The test can be described thus: compounds binding fibroblast growth factor 10 – biochemical, small-molecule microarray, 635 nm fluorescence, primary screen (AID 1102). The conditions noted are these: FGF10 binding, fluorescence 635 nm, higher = more signal.
For test [6], the system named is glycogen synthase kinase-3 (GSK3A per assay name; protocol says GSK3B). The test can be described thus: compounds binding glycogen synthase kinase-3 – biochemical, small-molecule microarray, 635 nm fluorescence, GSK3A, primary screen (AID 1103). Also: the record names both GSK3A and GSK3B. The conditions noted are these: fluorescence 635 nm, higher = more signal.
The target of test [7] is Epidermal growth factor receptor (Homo sapiens) (UniProt P00533). The test can be described thus: compounds binding epidermal growth factor receptor – biochemical, small-molecule microarray, 635 nm fluorescence, primary screen (AID 1104).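 Also: score merges 667 nm emission intensity with spot signal to noise over triplicate slides.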 The following applies: EGFR binding, higher = more signal.
Sequence of Epidermal growth factor receptor (Homo sapiens) (P00533 whole entry, looked up): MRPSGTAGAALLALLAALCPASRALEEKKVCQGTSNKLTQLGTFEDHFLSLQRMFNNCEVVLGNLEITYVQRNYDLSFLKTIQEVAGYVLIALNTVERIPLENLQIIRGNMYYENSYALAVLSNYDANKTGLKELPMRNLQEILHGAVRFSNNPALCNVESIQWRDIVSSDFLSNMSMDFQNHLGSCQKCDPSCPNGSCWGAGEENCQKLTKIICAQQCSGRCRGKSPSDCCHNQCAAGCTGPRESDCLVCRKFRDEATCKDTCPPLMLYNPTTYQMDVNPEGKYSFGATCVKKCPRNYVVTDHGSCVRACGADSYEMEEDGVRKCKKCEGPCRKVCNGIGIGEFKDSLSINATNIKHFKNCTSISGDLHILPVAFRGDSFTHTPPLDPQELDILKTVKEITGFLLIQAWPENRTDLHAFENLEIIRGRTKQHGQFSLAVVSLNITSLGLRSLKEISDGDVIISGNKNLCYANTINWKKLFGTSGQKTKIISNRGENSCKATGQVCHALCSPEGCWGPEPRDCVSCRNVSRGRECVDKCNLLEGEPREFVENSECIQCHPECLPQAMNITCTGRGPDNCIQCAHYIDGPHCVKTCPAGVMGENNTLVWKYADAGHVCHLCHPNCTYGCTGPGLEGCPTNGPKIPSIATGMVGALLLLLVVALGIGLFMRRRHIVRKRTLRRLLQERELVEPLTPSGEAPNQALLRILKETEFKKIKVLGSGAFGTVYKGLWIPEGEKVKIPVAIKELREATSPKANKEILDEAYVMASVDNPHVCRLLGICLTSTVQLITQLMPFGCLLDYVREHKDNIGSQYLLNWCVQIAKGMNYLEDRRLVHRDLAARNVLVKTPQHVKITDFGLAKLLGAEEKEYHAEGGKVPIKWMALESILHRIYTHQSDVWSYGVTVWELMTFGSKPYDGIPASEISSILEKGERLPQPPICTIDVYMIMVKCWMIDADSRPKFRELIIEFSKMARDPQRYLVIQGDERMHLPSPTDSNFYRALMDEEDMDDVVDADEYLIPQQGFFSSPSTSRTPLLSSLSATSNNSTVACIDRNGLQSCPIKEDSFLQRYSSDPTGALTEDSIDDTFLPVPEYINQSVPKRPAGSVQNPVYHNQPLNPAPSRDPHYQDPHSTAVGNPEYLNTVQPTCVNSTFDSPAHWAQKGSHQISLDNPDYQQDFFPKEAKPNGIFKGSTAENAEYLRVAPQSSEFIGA
Test [8] concerns the target Follistatin-related protein 3 (Homo sapiens) (UniProt O95633). As to the kind of experiment: compounds binding follistatin-related protein 3 – biochemical, small-molecule microarray, 635 nm fluorescence, primary screen (AID 1105).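 Also: score merges emission near 667 nm and signal to noise per printed spot across three slides.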 The conditions noted are these: FSTL3 binding, higher = more signal.
Test [9] concerns the target Dickkopf-related protein 1 (Homo sapiens) (UniProt O94907). As to the kind of experiment: small molecules binding DKK1 protein – biochemical, small-molecule microarray, 635 nm fluorescence scan, primary screen (AID 1106).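 Also: score merges emission near 667 nm with signal to noise over three replicate slides.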 The following applies: higher = more signal.
Test [10] has as its system Inhibin beta A chain (activin A). As to the kind of experiment: small molecules binding activin A – biochemical, small-molecule microarray, 635 nm fluorescence scan, primary screen (AID 1107).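 Also: mouse activin A protein probed at 4.33 µg/mL on printed slides; score merges bound-protein fluorescence near 667 nm with spot signal-to-noise.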 The conditions noted are these: INHBA, higher = more signal.
The test system of test [11] is Human papillomavirus type 1a protein E7 (residues 44-93). The test can be described thus: small molecules binding HPV E7 44-93 – biochemical, small-molecule microarray, residues 44-93, 635 nm fluorescence, primary screen (AID 1108).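 Also: E7 fragment applied at 1 µg/mL in TBST for 1 h at 4 C; score combines spot fluorescence with its signal to noise ratio.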 The conditions noted are these: fluorescence 635 nm, higher = more signal.
Test [12] in a line: hepatitis C replication reporter changes, two-sided – Huh7 cells, luciferase reporter, HCV replication inhibitor project, primary screen (AID 1109).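 Also: huh7 hepatoma cells harbouring a luciferase neomycin HCV replicon reporter; luciferase luminescence as measure of HCV replicon replication; test concentration not given here.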 The following applies: Huh7 HCV replicon luciferase reporter, 48 h; higher = more signal.
In test [13] the target is Left-right determination factor 2 (Homo sapiens) (UniProt O00292). The test can be described thus: small molecules binding LEFTY2 protein – biochemical, small-molecule microarray, 635 nm fluorescence scan, primary screen (AID 1110). The following applies: higher = more signal.
Sequence of Left-right determination factor 2 (Homo sapiens) (O00292 whole entry, looked up): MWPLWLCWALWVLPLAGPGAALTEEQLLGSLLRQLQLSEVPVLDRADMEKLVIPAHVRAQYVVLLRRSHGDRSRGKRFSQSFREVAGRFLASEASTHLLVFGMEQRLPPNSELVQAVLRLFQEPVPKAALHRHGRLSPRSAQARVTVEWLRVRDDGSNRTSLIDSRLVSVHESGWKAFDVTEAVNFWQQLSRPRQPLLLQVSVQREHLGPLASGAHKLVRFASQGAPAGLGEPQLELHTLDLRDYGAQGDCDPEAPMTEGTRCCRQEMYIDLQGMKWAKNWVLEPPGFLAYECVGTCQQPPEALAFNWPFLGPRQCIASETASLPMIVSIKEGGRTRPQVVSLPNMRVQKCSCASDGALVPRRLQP
For test [14], the target named is Calmodulin-1 (Homo sapiens) (UniProt P0DP23). As to the kind of experiment: small molecules binding calmodulin-1 with EGTA – biochemical, small-molecule microarray, Cy5-labelled CALM1, profiling panel (AID 1111).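 Also: labelled calmodulin applied in Tris saline Tween buffer holding calcium plus EGTA and DTT.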 The following applies: Cy5-CALM1 binding fluorescence, higher = more signal.
The target is the same in test [15]. The test can be described thus: small molecules binding Ca-loaded calmodulin-1 – biochemical, small-molecule microarray, Cy5-labelled CALM1, plus calcium, artefact control for SMM control-protein annotation, profiling panel (AID 1112).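 Also: score merges spot fluorescence with signal to noise from triplicate slides.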 The conditions noted are these: Cy5-CALM1 binding fluorescence, higher = more signal.
Test [16] is described as follows: probe aWnt5a binding to arrayed compounds – biochemical, biotinylated probe, 635/667 nm fluorescence, primary screen (AID 1113).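 Also: score merges 667 nm fluorescence intensity with signal-to-noise per printed feature.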 The conditions noted are these: small-molecule microarray, higher = more signal.
Test [17] is described as follows: probe aShh binding to arrayed compounds – biochemical, biotinylated probe, 635/667 nm fluorescence, primary screen (AID 1114).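 Also: probe is biotin-labelled aShh protein from a stem cell growth factor screen; measures binding of labelled protein to compounds printed on the slide; score merges feature fluorescence at 667 nm with signal-to-noise.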 The following applies: small-molecule microarray, higher = more signal.
Test [18] can be described thus: probe aNog binding to arrayed compounds – biochemical, biotinylated probe, 635/667 nm fluorescence, primary screen (AID 1115).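 Also: probe is biotinylated aNog protein used at 0.15 µg/mL for 1 h at 4 C; z-score combines 667 nm fluorescence of each spot with its signal to noise.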 The following applies: small-molecule microarray, higher = more signal.
Test [19] concerns the target Torsin-1A-interacting protein 1 (Homo sapiens) (UniProt Q5JTV8). As to the kind of experiment: compound microarray binding of lysate hLAP1 – cell lysate, small-molecule microarray, COS7 lysate, 635/667 nm fluorescence, primary screen (AID 1116). The following applies: 635 nm fluorescence, higher = more signal.
The target in test [20] is Alpha-bungarotoxin (Bungarus multicinctus) (UniProt P60615). The test can be described thus: compounds binding labelled alpha-BTX control protein – biochemical, small-molecule microarray, Alexa647 label, 635/667 nm fluorescence, artefact control for SMM control protein annotation, profiling panel (AID 1117). The following applies: alpha-BTX-A647 binding fluorescence, higher = more signal.
Sequence of Alpha-bungarotoxin (Bungarus multicinctus) (P60615 whole entry, looked up): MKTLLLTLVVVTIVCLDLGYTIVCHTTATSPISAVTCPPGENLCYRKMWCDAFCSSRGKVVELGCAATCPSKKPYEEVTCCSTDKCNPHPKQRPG

SMILES strings stand for the structures. Activity calls are given as the source filed them.

Sequence of Dickkopf-related protein 1 (Homo sapiens) (O94907 whole entry, looked up): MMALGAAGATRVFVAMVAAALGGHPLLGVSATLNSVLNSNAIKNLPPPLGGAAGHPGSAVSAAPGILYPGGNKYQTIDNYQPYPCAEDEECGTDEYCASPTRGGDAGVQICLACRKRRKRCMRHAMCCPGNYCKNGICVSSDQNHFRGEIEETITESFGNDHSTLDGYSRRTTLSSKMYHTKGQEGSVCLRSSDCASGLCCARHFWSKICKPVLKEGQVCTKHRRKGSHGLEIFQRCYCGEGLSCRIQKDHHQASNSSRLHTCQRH
Sequence of Fibroblast growth factor 10 (Homo sapiens) (O15520 whole entry, looked up): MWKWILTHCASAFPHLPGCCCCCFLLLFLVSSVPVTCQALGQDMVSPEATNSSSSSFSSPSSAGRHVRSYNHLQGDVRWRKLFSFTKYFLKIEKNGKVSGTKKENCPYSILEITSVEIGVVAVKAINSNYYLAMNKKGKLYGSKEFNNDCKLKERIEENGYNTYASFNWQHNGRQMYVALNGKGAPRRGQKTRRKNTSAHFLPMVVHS
Sequence of Torsin-1A-interacting protein 1 (Homo sapiens) (Q5JTV8 whole entry, looked up): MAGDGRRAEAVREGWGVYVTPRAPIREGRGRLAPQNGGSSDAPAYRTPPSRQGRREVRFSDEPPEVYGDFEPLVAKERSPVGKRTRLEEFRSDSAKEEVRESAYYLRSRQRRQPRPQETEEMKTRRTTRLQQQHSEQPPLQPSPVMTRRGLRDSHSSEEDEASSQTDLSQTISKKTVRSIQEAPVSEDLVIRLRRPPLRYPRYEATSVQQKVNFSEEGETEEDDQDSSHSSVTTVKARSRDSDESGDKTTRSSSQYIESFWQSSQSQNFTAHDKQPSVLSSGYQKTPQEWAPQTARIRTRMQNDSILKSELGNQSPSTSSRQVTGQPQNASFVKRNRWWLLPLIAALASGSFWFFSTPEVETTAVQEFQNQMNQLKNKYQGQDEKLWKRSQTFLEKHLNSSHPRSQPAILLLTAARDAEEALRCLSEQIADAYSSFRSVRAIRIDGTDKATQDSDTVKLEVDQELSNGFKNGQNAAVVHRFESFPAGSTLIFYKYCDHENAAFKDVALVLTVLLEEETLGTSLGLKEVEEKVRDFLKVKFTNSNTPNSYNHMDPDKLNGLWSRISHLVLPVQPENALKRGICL
Sequence of Follistatin-related protein 3 (Homo sapiens) (O95633 whole entry, looked up): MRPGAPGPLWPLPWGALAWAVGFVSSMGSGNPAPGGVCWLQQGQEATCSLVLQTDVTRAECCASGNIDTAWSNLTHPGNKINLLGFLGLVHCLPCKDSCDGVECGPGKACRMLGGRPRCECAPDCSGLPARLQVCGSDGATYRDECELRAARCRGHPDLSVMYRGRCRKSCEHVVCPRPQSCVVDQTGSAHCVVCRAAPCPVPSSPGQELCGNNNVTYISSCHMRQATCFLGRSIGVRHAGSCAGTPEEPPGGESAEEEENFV

For `O=C(NCC(O)CO)[C@@]1(CCS(=O)(=O)c2ccccc2)COC(c2ccc(OCCCO)cc2)=N1` (stereo not given in full), the composite z-score in test [1] was 1.13; in test [2] it was 1.07; in test [3], 1.16; in [5], 0.655; in test [6], -0.454; in test [7], -0.375. The composite z-score in [8] is -0.199; in test [9], -0.522; in [10], 0.877; in test [11], 1.38; in test [13], -0.412; in [14], 1.25. Further, the composite z-score in [15] is 1.09; in test [16], 0.0944; in test [17], 0.385; in test [18], 1.81; in [19], 2.48; in test [20] it was 2.58. The z-score in test [4] is 0.475 (inactive); in test [12], -0.119.

Consider `COc1cc(NN2C(C(O)c3ccccc3)C=CC3C(=O)N(C)C(=O)C32)cc(OC)c1OC` (stereo not given), for which the composite z-score in test [1] amounted to 0.618; in test [2], 0.195; in test [3] it was 0.8; in [5], 0.422; in [6], 0.843; in test [7], 0.187. For the same compound, the composite z-score in test [8] is 0.362; in test [9], -0.186; in [10], 0.784; in test [11], 1.35; in test [13] it was 0.222; in test [14] it was 0.533. In addition, the composite z-score in test [15] is -0.171; in [16], 0.0437; in test [17], 0.151; in test [18], 0.521; in test [19] it was 0.891; in test [20], 0.544. Moreover, the z-score in test [4] was -0.676 (inactive); in test [12], -0.928.

For `CN(C)CCCC[C@@H]1NC(=O)[C@@H]2C[C@H](C(=O)O)[C@H](c3cccc(OCCO)c3)N2C1=O`, the composite z-score in test [1] is 1.25; in test [2], -0.336; in test [3] it was -0.165; in [5], -0.376; in test [6] it was -0.461; in test [7], -0.277. Also, the composite z-score was -0.306 in test [8]; 0.333 in [9]; -0.7 in [10]; -0.927 in test [11]; -0.43 in test [13]; -0.832 in test [14]. The composite z-score in test [15] was -0.238; in [16] it was -0.0179; in [17], -0.0793; in test [18], -0.375; in test [19], -0.657; in test [20], -0.676. The z-score in test [4] was 0.0013 (inactive); in test [12], -0.282.

As for `CC(C)CNC(=O)[C@@]1(C)c2ccccc2C(=O)N(Cc2cc(C(F)(F)F)cc(C(F)(F)F)c2)[C@H]1c1ccc(CO)cc1`, the composite z-score in [1] is 0.386; in test [2], -0.147; in test [3] it was 0.587; in test [5], -0.631; in test [6], -1.02; in test [7] it was -0.647. In addition, the composite z-score in [8] was -0.522; in [9], -0.6; in test [10] it was 0.32; in [11], 0.267; in test [13], -0.557; in test [14] it was -0.438. The composite z-score in test [15] was 0.507; in test [16], -0.175; in test [17], -0.291; in test [18], -0.318; in test [19], 0.0492; in [20], -0.0153. The z-score in test [4] is 0.0167 (inactive); in test [12], -0.447.

Take `CN1C=C(C(=O)OCCS(C)(=O)=O)C(C(=O)OCCS(C)(=O)=O)=CC(c2ccc(CO)cc2)=CC1c1cccs1` (stereo not given): the composite z-score turned out to be 0.76 in test [1]; 0.162 in test [2]; 0.102 in test [3]; 0.588 in test [5]; 0.499 in test [6]; 0.294 in test [7]. For the same compound, the composite z-score in test [8] is 0.226; in [9] it was -0.0496; in test [10], 1.47; in test [11] it was 0.229; in [13], 0.0843; in test [14], -0.165. Further, the composite z-score in test [15] was -0.388; in test [16] it was -0.0405; in [17], 0.0062; in test [18] it was 0.304; in test [19] it was 1.46; in test [20], 0.821. The z-score in [4] was 0.497 (inactive); in [12] it was 0.19.

Regarding `Cc1cccc([C@H]2C[C@H]3C(I)=C[C@@H]2C(=O)[C@]32CO2)c1`, the composite z-score in test [1] is -0.636; in test [2], -0.251; in test [3], 0.154; in [5], 0.575; in test [6] it was -0.499; in test [7], -0.0512. Further, the composite z-score in test [8] was 0.445; in test [9], 0.125; in [10], 1.03; in test [11] it was -0.998; in [13], 0.0047; in [14], -0.542. The composite z-score was -0.271 in test [15]; -0.141 in [16]; -0.345 in [17]; -0.0381 in test [18]; -0.0258 in test [19]; 0.132 in test [20]. Also, the z-score was -1.48 (inactive) in test [4] and -1.94 in test [12].
